From PubChem BioAssay (Tox21)
Values joined by “and” are separate entries in the source; they are usually repeats but may differ in a detail not shown here. Equal entries are not always repeated. Records with an inconclusive call do not appear. Active and inactive are the calls of the source. Unless noted, the call rests on the fitted dose curve; in most records, active means well fitted curve in the direction sought with a large enough effect in the repeat runs; inconclusive means weak or mixed curves; inactive means no such curve, though single readings can be large; an effect the other way counts as inactive or inconclusive.

What was measured:
[1] = qHTS assay to identify small molecule agonists of the RXR signaling pathway - cell viability counter screen (AID 1159529); further: nearly all actives have a fitted effect of over 50% in size; further: potency means the concentration at half of the fitted maximal effect
How it was run: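 RXR-alpha-UAS-bla HEK 293T cells in medium with 2% charcoal-stripped FBS were pre-incubated 5 hr, then compound-treated 16 hr at 37 C. Viability was read by CellTiter-Glo luminescence in the same wells as the beta-lactamase assay, with tetraoctyl ammonium bromide as positive control.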

[2] = qHTS assay to identify small molecule antagonists of the estrogen related receptor (ERR) signaling pathway from Tox21 library - cell viability counter screen (AID 1224834); further: nearly all actives have a fitted effect of over 30% in size; further: potency means the concentration at half of the fitted maximal effect
How it was run: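 Compounds in DMSO were pinned onto ERR cells that had been incubated for 6 h, and the plates were held at 37 C for 17.5 h. CellTiter-Fluor reagent was then added and fluorescence was measured after 30 min.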

[3] = target: Luciferin 4-monooxygenase (Photinus pyralis) (UniProt P08659); assay: qHTS assay to identify small molecule inhibitors of firefly luciferase (AID 1224835); further: nearly all actives have a fitted effect of over 25% in size; further: potency means the concentration at half of the fitted maximal effect
Luciferin 4-monooxygenase (Photinus pyralis), sequence (P08659 whole entry, looked up): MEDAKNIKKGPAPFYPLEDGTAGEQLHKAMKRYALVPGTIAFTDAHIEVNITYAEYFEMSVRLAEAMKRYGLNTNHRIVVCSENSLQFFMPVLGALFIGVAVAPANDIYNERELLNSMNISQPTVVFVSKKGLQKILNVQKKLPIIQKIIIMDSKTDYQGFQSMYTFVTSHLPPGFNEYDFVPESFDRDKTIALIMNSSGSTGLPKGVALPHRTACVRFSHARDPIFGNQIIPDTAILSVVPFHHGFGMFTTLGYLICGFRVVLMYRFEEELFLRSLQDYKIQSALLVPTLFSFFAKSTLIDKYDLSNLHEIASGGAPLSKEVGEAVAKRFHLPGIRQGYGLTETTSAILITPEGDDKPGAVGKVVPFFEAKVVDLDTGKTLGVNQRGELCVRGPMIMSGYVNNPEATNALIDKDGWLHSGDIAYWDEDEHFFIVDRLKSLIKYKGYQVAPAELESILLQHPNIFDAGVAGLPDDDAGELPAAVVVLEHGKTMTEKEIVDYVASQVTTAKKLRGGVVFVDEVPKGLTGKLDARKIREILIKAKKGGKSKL
How it was run: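 Biochemical qHTS: compounds run as interplate titrations against purified firefly enzyme, with D-luciferin and ATP each at its KM concentration. Light output recorded by CCD imaging.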

[4] = qHTS assay to identify small molecule agonists of the constitutive androstane receptor (CAR) signaling pathway - cell viability counter screen (AID 1224836); further: nearly all actives have a fitted effect of over 45% in size; further: potency means the concentration at half of the fitted maximal effect
How it was run: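 HepG2 cells stably carrying hCAR and a CYP2B6-2.2kb reporter; 15-concentration compounds plus PK11195 (final 0.75 uM), 23 hr at 37 C/5% CO2. Viability read by CellTiter-Fluor fluorescence.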

[5] = qHTS assay to identify small molecule antagonists of the constitutive androstane receptor (CAR) signaling pathway - cell viability counter screen (AID 1224837); further: nearly all actives have a fitted effect of over 45% in size; further: potency means the concentration at half of the fitted maximal effect
How it was run: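 Cells are seeded, rested 4 hr at 37 C/5% CO2, dosed with compound (15-point series) and 50 nM CITCO, incubated a further 23 hr, and then CellTiter-Fluor reagent is added before fluorescence is read. The line is HepG2 with stable hCAR and CYP2B6-2.2kb.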

[6] = qHTS assay to identify small molecule antagonists of the estrogen related receptor signaling pathway with the pleiotropic PPARgamma coactivator (PGC) from Tox21 10K library - cell viability counter screen (AID 1224840; active means well fitted cell-killing curve with a large enough effect in the repeat runs, not every such curve was filed as active; further: nearly all actives have a fitted effect of over 40% in size; further: potency means the concentration at half of the fitted maximal effect)
How it was run: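 Cell viability is measured by CellTiter-Fluor fluorescence in PGC/ERR cells that receive compounds after a 6-hour attachment period and are then incubated 17.5 hours at 37 C.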

[7] = qHTS assay to identify small molecule antagonists of the estrogen related receptor signaling pathway with the pleiotropic PPARgamma coactivator (PGC) from Tox21 10K library (AID 1224841; call rule not given here; further: actives are mostly falling curves and most rising ones were filed inactive; nearly all actives have a fitted effect of over 50% in size; further: potency means the concentration at half of the fitted maximal effect)
How it was run: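 Cells stably carrying the PGC/ERR reporter, seeded at 2,000 per well, received pin-transferred compounds 6 h post-plating. Exposure lasted 18 h at 37 C. Signal: One-Glo luminescence.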

[8] = qHTS assay to identify small molecule agonists of the estrogen related receptor signaling pathway with the pleiotropic PPARgamma coactivator (PGC) from Tox21 10K library (AID 1224842); further: nearly all actives have a fitted effect of over 15% in size; further: potency means the concentration at half of the fitted maximal effect
How it was run: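 PGC/ERR reporter cell line, 2,000 cells per well, incubated 6 h at 37 C before 23 nL compound in DMSO was added. After 18 h at 37 C, One-Glo luminescence read following 30 min at room temperature.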

[9] = target: Thyrotropin receptor (Homo sapiens) (UniProt P16473); assay: qHTS assay to identify small molecule agonists of the thyroid stimulating hormone receptor (TSHR) signaling pathway (AID 1224843; calls by dose curve; further: nearly all actives have a fitted effect of over 45% in size; further: potency means the concentration at half of the fitted maximal effect)
Thyrotropin receptor (Homo sapiens), sequence (P16473 whole entry, looked up): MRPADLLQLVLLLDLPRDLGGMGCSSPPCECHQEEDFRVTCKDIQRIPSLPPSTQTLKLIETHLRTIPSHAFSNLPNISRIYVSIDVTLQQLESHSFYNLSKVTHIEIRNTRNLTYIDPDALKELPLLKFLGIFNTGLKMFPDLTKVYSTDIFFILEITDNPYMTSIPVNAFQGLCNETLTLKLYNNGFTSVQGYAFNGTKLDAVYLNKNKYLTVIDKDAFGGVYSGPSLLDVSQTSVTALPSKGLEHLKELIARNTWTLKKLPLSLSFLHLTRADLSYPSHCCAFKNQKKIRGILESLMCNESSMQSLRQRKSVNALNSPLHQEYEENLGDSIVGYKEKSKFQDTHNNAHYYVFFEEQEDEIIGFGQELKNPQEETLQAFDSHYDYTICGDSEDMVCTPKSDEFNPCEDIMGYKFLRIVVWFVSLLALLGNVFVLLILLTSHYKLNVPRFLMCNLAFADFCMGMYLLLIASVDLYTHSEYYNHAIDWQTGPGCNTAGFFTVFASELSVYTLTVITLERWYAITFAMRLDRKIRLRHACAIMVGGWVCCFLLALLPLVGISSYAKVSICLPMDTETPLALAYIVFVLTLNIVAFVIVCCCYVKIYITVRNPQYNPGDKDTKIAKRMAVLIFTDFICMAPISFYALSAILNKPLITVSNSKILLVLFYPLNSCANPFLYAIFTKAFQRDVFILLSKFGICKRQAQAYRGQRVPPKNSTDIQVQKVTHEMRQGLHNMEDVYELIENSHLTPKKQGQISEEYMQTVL
How it was run: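 HEK293/TSHR, 800 cells/well; cpd 30 min RT; add cAMP-d2 + anti-cAMP-cryptate, 1 h RT; fluorescence read on plate reader. 15-pt titration, n=3.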

[10] = qHTS assay to identify small molecule agonists of the retinoic acid receptor (RAR) signaling pathway (AID 1159553)
How it was run: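 Quantitative high-throughput format: the Tox21 10K library was tested on C3RL4 RARE-luciferase cells for 6 hr at 37 C and 5% CO2, with luminescence measured after a 30 min room-temperature reagent step.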

[11] = target: Nuclear receptor subfamily 1 group I member 3 (Homo sapiens) (UniProt Q14994); assay: qHTS assay to identify small molecule antagonists of the constitutive androstane receptor (CAR) signaling pathway (AID 1224838);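 further: HepG2 cells stably expressing hCAR with CYP2B6 luciferase reporter stimulated by CITCO; nearly all actives have a fitted effect of over 40% in size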; further: potency means the concentration at half of the fitted maximal effect
Nuclear receptor subfamily 1 group I member 3 (Homo sapiens), sequence (Q14994 whole entry, looked up): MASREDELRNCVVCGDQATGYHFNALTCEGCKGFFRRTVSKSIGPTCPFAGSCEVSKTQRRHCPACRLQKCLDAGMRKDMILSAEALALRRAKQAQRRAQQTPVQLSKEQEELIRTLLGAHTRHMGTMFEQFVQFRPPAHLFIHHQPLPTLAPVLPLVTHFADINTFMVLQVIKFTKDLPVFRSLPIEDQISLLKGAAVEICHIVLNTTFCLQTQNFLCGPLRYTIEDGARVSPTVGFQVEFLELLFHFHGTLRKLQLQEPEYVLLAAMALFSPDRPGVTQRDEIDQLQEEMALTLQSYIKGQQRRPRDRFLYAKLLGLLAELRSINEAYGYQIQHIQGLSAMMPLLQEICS
How it was run: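 Luminescence from a CYP2B6-2.2kb promoter reporter in hCAR-expressing HepG2 cells reflects CAR signaling. Cells received compounds at 15 concentrations and 50 nM CITCO (final), then incubated 24 h at 37 C/5% CO2.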

[12] = target: Nuclear receptor subfamily 1 group I member 3 (Homo sapiens) (UniProt Q14994); assay: qHTS assay to identify small molecule agonists of the constitutive androstane receptor (CAR) signaling pathway (AID 1224839); further: nearly all actives have a fitted effect of over 15% in size; further: potency means the concentration at half of the fitted maximal effect
How it was run: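 HepG2 cells stably co-transfected with hCAR and a CYP2B6-2.2kb luciferase reporter; compounds at 15 concentrations with 0.75 uM PK11195 present. After 24 hr at 37 C, luciferase read by ONE-Glo luminescence.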

[13] = qHTS assay to identify small molecule antagonists of the retinoid acid receptor (RAR) signaling pathway - cell viability counter screen (AID 1159551); further: nearly all actives have a fitted effect of over 35% in size; further: potency means the concentration at half of the fitted maximal effect
How it was run: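 ATP-based viability, C3RL4 cells, 6 h at 37 C with 1 uM final retinol co-added after compound; luminescence read 30 min post CellTiter-Glo, RT.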

[14] = qHTS assay to identify small molecule antagonists of the retinoic acid receptor (RAR) signaling pathway (AID 1159552; further: nearly all actives have a fitted effect of over 50% in size; further: potency means the concentration at half of the fitted maximal effect)
How it was run: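 Retinol signaling pathway inhibitors screened in C3RL4 RARE-luciferase reporter cells seeded overnight at 37 C, then compounds added with 1 uM (final) retinol as pathway substrate. After 6 hr at 37 C, luciferase luminescence read after 30 min at room temperature.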

[15] = qHTS assay to identify small molecule antagonists of the estrogen related receptor (ERR) signaling pathway - cell viability counter screen (AID 1224818);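 further: series mostly up to about 46 µM; viability measured after 17.5 h of compound exposure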
How it was run: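 Quantitative high-throughput viability counter screen in ERR cells. Compounds (DMSO) incubated 17.5 h at 37 C; read-out was CellTiter-Fluor fluorescence.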

[16] = qHTS assay to identify small molecule antagonists of the estrogen related receptor (ERR) signaling pathway (AID 1224819;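 further: luminescence from an ERR-driven luciferase reporter measured with One-Glo reagent; series mostly up to about 46 µM; nearly all actives have a fitted effect of over 50% in size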)
How it was run: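 ERR reporter cell line (NTP) plated at 2,000 cells/well, settled 6 h at 37C/5% CO2, then exposed to LOPAC compounds for 18 h at 37C. One-Glo luciferase luminescence read after 30 min at room temperature.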

[17] = qHTS assay to identify small molecule agonists of the estrogen related receptor (ERR) signaling pathway (AID 1224820)
How it was run: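 Luminescence readout (One-Glo, 30 min RT) from NTP-supplied ERR cell line exposed to compounds for 18 h at 37 C. Cells seeded 2,000 per well and pre-incubated 6 h before pin-tool compound transfer.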

[18] = system: estrogen-related receptor alpha (ERRalpha) with PGC-1alpha coactivator, human; assay: qHTS assay to identify small molecule antagonists of the estrogen related receptor signaling pathway with the pleiotropic PPARgamma coactivator (PGC) (AID 1224821; calls by dose curve)
How it was run: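 PGC/ERR reporter cells; 6 h pre-incubation 37 C/5% CO2; pin-tool compound in DMSO, 18 h 37 C; One-Glo added, 30 min RT; luminescence read. qHTS antagonist mode.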

[19] = qHTS assay to identify small molecule antagonists of the estrogen related receptor signaling pathway with the pleiotropic PPARgamma coactivator (PGC) cell viability counter screen (AID 1224822; further: series mostly up to about 46 µM)
How it was run: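 Cytotoxicity in the PGC/ERR cell line is assessed with CellTiter-Fluor, read as fluorescence intensity 30 min after reagent addition, following 17.5 h compound treatment at 37 C.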

[20] = qHTS assay to identify small molecule agonists of the estrogen related receptor signaling pathway with the pleiotropic PPARgamma coactivator (PGC) (AID 1224823)
How it was run: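 Luminescence readout (One-Glo, 30 min RT) from PGC/ERR cell line treated 18 h at 37 C with pin-tool-delivered DMSO compound solutions; cells plated 6 h before dosing. Quantitative HTS format.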

Measured: Potency

O=[N+]([O-])O[C@H]1CO[C@H]2[C@@H]1OC[C@H]2O[N+](=O)[O-]
inactive: [1] | [2] | [3] | [4] | [5] | [6] | [7] | [8] | [9]

CC(=O)NNc1ccccc1
inactive: [1] | [10] | [4] | [5] | [11] | [12] | [7] | [8] | [9]

C[C@]12CC[C@H]3[C@@H](CCC4=CC(=O)CC[C@@H]43)[C@@H]1CC[C@@H]2OC(=O)CCc1ccccc1
inactive: [13] | [2] | [4] | [5] | [11] | [12] | [6] | [7] | [8] | [9]

O=C(O)COc1cc(Cl)c(Cl)cc1Cl
inactive: [1] | [2] | [3] | [4] | [5] | [6] | [7] | [8] | [9]

C=CCOC(=O)C(C)(C)OC(=O)c1cc(-n2c(=O)cc(C(F)(F)F)n(C)c2=O)ccc1Cl
inactive: [1] | [3] | [4] | [5] | [11] | [8]

OCC1CO1 (stereo not given)
inactive: [1] | [2] | [3] | [4] | [5] | [6]

CCC(C)Cl (stereo not given)
inactive: [1] | [10] | [2] | [3] | [4] | [5] | [11] | [12] | [6] | [9]

OCCSSCCO
inactive: [1] | [2] | [4] | [5] | [11]

Nc1ccccc1C(=O)OCCc1ccccc1
active: [3] 897 nM and 796 nM | [12] 54.7 µM and 27.3 µM | [8] 1.09 µM and 1.37 µM
inactive: [1] | [4] | [5] | [11] | [6] | [7]

C[CH2][Hg][S]c1ccccc1C(=O)O
active: [1] 1.23 µM and 1.51 µM | [14] 1.93 µM and 2.66 µM | [2] 6.86 µM and 9.44 µM | [4] 19.3 µM and 11.9 µM | [5] 12.2 µM and 7.5 µM | [11] 12.2 µM and 6.68 µM | [8] 1.22 µM and 2.37 µM
inactive: [12] | [7] | [9]

CC(Oc1cccc(Cl)c1)C(=O)O (stereo not given)
inactive: [1] | [10] | [2] | [3] | [4] | [5] | [11] | [12] | [6] | [9]

CC(C)(C)NCC(O)c1ccccc1Cl (stereo not given)
inactive: [1] | [15] | [16] | [17] | [18] | [19] | [20] | [2] | [3] | [4] | [5] | [11] | [12] | [7] | [8] | [9]

O=C1CC[C@@]2(O)[C@H]3Cc4ccc(O)c5c4[C@@]2(CCN3CC2CC2)[C@H]1O5
inactive: [1] | [14] | [2] | [3] | [4] | [5] | [11] | [12] | [9]

C[C@@H]1C[C@@H]([C@H](O)CC2CC(=O)NC(=O)C2)C(=O)[C@@H](C)C1
inactive: [1] | [3] | [6] | [8] | [9]
active: [2] 430 nM and 154 nM and 266 nM | [4] 969 nM | [5] 765 nM and 611 nM | [7] 682 nM and 433 nM and 531 nM

O=C(Cc1ccccc1)c1ccccc1
inactive: [1] | [14] | [2] | [4] | [5] | [11] | [9]
active: [3] 71 µM

O=C(O)c1cc(I)cc(I)c1I
inactive: [1] | [14] | [2] | [3] | [4] | [5] | [11] | [12] | [6] | [9]

CCCCNC(=O)OCC#CI
inactive: [3] | [12] | [8]
active: [13] 68.2 µM | [2] 54.2 µM and 68.6 µM | [4] 30600 nM | [11] 54.2 µM and 24.3 µM | [6] 68.2 µM and 61.1 µM | [9] 8.59 µM and 4.33 µM

CN(C)N
inactive: [1] | [10] | [2] | [4] | [5] | [9]
